# Assay outcomes deposited in PubChem BioAssay by National Center for Advancing Translational Sciences (NCATS).
# Rows were chosen to be rich in hits. Some 1.4% of all compounds tested hit in one or more screens of this group.
# ALOX12 inh = inhibitors of human 12S-lipoxygenase ALOX12. purified 12hLO, xylenol orange hydroperoxide absorbance. Potency, µM (highest dose often 108 µM), inactives show at the highest dose activity change, negative = inhibition, most hits filed as inhibitors. actives 1.1% (n = 580,000). P18054; further: potency means the concentration at half of the fitted maximal effect; on the % scale 0 is the no-effect control and ±100 the full control effect
#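 Hydroperoxide product was detected by ferrous iron/xylenol orange as the 573 to 405 nm absorbance ratio. Arachidonic acid at 40 uM (final) was turned over for 30 min at room temperature by 150 nM human 12hLO, pH 7.0 Hepes buffer, after 15 min compound preincubation.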
# Akt phos inh = inhibitors of Akt phosphorylation. activity change, % for hits at 50 µM. actives 0.32% (n = 360,000). AID 651550. Neuro2A IGF-stimulated pAkt S473 HTRF, 20 min; hits give low values; in the data active means activity change below about -80%; inconclusive means mostly about -51% to -80%; further: on the % scale 0 is the no-effect control and ±100 the full control effect
#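 Neuro2A cells in DMEM with 0.5% FBS, overnight at 37 deg C, given compound at single 50 µM final, then IGF (6 nM final) for 20 min at 37 deg C. Lysed; phospho-Akt Ser473 by HTRF after 24 h, 665/615 ratio.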
# TSG101-PTAP inh = blocks PTAP/TSG101 interaction to inhibit HIV-1 budding; Fluorescence polarization, FITC-PTAP peptide / Tsg101 binding; 340,000 tested, under 10 active; Potency, µM (series often up to 115 µM), for inactives: at the highest dose activity change, negative = inhibition, usual class: inhibitors; Q99816; AID 493005; active means well fitted inhibition curve with a large enough effect in the main read-out, with a control signal flat, not every such curve was filed as active; inconclusive means small, poorly fitted or top-dose-only effect, or effect the other way, or a change in a side signal; inactive means no such curve, though single readings can be large or run the other way; further: potency means the concentration at half of the fitted maximal effect; % of control where 0% means no effect
# Target sequence (Q99816 whole entry, looked up): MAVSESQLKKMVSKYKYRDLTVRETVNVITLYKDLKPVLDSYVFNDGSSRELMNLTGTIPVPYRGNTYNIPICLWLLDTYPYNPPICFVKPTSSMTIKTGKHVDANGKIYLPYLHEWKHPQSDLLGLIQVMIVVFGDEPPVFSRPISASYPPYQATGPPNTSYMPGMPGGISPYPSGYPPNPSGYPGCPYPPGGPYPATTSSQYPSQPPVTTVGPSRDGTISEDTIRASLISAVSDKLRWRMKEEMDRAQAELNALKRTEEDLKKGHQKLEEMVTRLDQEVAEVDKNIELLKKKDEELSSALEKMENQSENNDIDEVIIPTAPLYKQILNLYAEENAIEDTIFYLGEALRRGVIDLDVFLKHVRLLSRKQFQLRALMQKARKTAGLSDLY
#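 Tsg101 binding domain (10 uM final) was mixed with compound and a FITC-labeled PTAP peptide (50 nM final) in HEPES pH 7.5 buffer with NaCl, Tween 20, EDTA and TCEP; fluorescence polarization was read after 20 min at r.t.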
# Vif-A3F inh = Vif-A3F binding inhibition | HeLa A3F-eYFP + Vif (tagged APOBEC3F with the HIV-1 protein that degrades it), YFP fluorescence increase | actives 0.2% (n = 390,000) | AID 602313 | Potency, µM (doses to about 46.1 µM), for inactives: at the top dose activity, negative = active; further: potency means the concentration at half of the fitted maximal effect; % of control where 0% means no effect; nearly all actives have a fitted effect of over 65% in size
#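 Fluorescence increase (Ex 488/Em 500-530) after overnight compound treatment at 37 deg C flags inhibition of Vif-driven A3F-eYFP loss in stable HeLa A3F-eYFP/Vif cells seeded overnight beforehand.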
# S-ASM inh = inhibitors of human secretory acid sphingomyelinase; AID 504937; actives 0.006% (n = 340,000); P17405; Potency, µM (doses to about 57.5 µM), for the others: at the top dose activity change, negative = inhibition, actives largely listed as inhibitors; placental ASM, HMU-PC fluorogenic substrate, 60 min; further: potency means the concentration at half of the fitted maximal effect
#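 Steps: dispense placental human ASM, pin compound, wait 10 min at room temperature, add HMU-PC0 substrate at 9 uM final, incubate 60 min at 37 °C, add stop solution raising pH to 10, read fluorescence.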
# Vif-A3G inh = Vif-A3G binding inhibition; Q9HC16; HeLa A3G-eYFP + Vif (tagged APOBEC3G with the HIV-1 protein that degrades it), YFP fluorescence, overnight; Potency, µM (highest dose often 46.1 µM), inactives show at the highest dose activity, negative = active, actives largely listed as inhibitors; actives 0.076% (n = 410,000); further: potency means the concentration at half of the fitted maximal effect; on the % scale 0 is the no-effect control and ±100 the full control effect; nearly all actives have a fitted effect of over 60% in size
# Target sequence (Q9HC16 whole entry, looked up): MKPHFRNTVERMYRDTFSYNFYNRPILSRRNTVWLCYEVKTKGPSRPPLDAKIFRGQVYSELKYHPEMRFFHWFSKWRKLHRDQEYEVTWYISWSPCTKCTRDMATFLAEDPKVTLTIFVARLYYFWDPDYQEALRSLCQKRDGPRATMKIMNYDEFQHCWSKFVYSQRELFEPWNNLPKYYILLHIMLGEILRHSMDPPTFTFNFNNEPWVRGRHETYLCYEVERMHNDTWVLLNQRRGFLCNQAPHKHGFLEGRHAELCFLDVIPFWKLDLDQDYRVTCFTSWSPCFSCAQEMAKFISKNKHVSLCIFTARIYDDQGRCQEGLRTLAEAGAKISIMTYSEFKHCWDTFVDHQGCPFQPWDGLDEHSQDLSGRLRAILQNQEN
#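 HeLa cells stably expressing Vif and C-terminally eYFP-tagged A3G, seeded overnight at 37 deg C, then exposed to compound by pintool overnight at 37 deg C. Rise in yellow fluorescence (Ex 488/Em 500-530, Acumen) marks blocked Vif-driven A3G degradation.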
# Starred values were filed as active, the others as inactive; i = inactive; ? = inconclusive; / = not tested or not shown; [ ] = another dose, or the depositor's remark. Unless noted, the call rests on the fitted dose curve; in most records, active means well fitted curve in the direction sought with a large enough effect; inconclusive means small, poorly fitted or top-dose-only effect, or another doubt; inactive means no such curve, though single readings can be large; an effect the other way counts as inactive or inconclusive.
SMILES,ALOX12 inh,Akt phos inh,TSG101-PTAP inh,Vif-A3F inh,S-ASM inh,Vif-A3G inh
CC(C)c1ccc(/C=C/C(=O)NCCC2=CCCCC2)cc1,39.8µM*,i,-0.9%,-11.1%,-1.9%,-1.0%
CN(Cc1ccc(F)cc1)C(=O)c1ccc(Cl)c(S(=O)(=O)NC2CC2)c1,20.0%,/,/,/,/,/
CCOC(=O)Nc1ccc(C)cc1NC(=O)OCC,-0.8%,i,-1.0%,6.0%,1.7%,-2.6%
Cc1nc(CCNC(=O)CC(C)C)no1,4.8%,/,/,/,/,/
COc1ccc(NC(=O)c2cccc(N3C(=O)C4C5CCC(C5)C4C3=O)c2)cc1 (stereo not drawn),6.31µM*,i,-2.0%,10.2%,/,1.9%
O=C(O)CCSCc1ccc(Cl)cc1,-12.6%,/,/,/,/,/
NNc1ccccc1Br,8.91µM*,/,/,/,/,/
CC(C)(C)c1ccc(-c2cc3ccccn3c2)cc1,22.4µM*,/,/,/,/,/
CC(CN1CCCCC1)NC(=O)c1scnc1-c1ccccc1 (stereo not drawn),5.62µM*,i,/,/,/,1.3%
CCOC(=O)Nc1ccc2c(c1)N(C(=O)CN1CCN(C)CC1)c1ccccc1CC2,5.01µM*,i,-4.4%,-1.5%,1.9%,-1.0%
COc1cc(/C=C/C(=O)c2cc3ccccc3o2)c2c(c1)CC(C)O2 (stereo not drawn),-33.1%,/,/,/,/,/
COc1ccc([C@H]2N[C@]3(CCCN(Cc4cccn4C)C3=O)[C@H]3C(=O)N(C)C(=O)[C@@H]23)cc1,11.2µM*,i,/,-1.0%,/,-5.1%
FC(F)(F)c1ccc(SCc2csc(-c3ncccn3)n2)nc1,-10.0%,/,/,/,/,/
Clc1cccc(Cc2c(-c3ccco3)nc3ccc(Cl)cn23)c1,22.4µM*,i,/,/,/,?
O=C(/C=C/c1ccco1)c1cccc([N+](=O)[O-])c1,25.1µM*,i,-1.5%,6.0%,-1.8%,-1.0%
COc1ccc(OC)c(/C=C/c2nc3ccccc3[nH]c2=O)c1,?,i,?,22.4µM*,67.9%,?
O=c1[nH]c(=O)c2[nH]c(=S)[nH]c2[nH]1,0.708µM*,i,-2.3%,2.7%,98.6%,2.4%
O=C(NCc1ccncc1)C(=O)NCc1ccncc1,-26.4%,i,-2.0%,7.7%,-1.2%,1.9%
COc1ccc(C2C(C(=O)Nc3cccc(C)n3)c3ccccc3C(=O)N2C)cc1 (stereo not drawn),0.0%,-109.7%*,-5.9%,-0.2%,1.1%,1.5%
Cc1ccc2nc(/C(C#N)=C/c3ccc(-c4cccc([N+](=O)[O-])c4)o3)[nH]c2c1,-28.3%,i,5.4%,10µM*,-9.8%,-23.2%
COc1ccc(C2CC(=O)Nc3nc(N)sc32)cc1OCc1ccccc1Cl (stereo not drawn),1.12µM*,/,/,/,/,/
COc1ccccc1CC(=O)Oc1ccc2c(c1)OCO2,-12.7%,/,/,/,/,/
COP(=O)(OC)c1nc(-c2cccc([N+](=O)[O-])c2)oc1NCc1ccc(F)cc1,91.2%,/,/,/,/,/
Cc1cc2nc3n(c(=O)c2n1CC(=O)Nc1ccc(Cl)cc1F)CCCCC3,-17.7%,/,/,/,/,/
Cn1c(SCC(=O)Nc2nc3ccccc3s2)nnc1-c1ccccc1,?,i,-2.1%,6.1%,2.3%,1.5%
SMILES,ALOX12 inh,Akt phos inh,TSG101-PTAP inh,Vif-A3F inh,S-ASM inh,Vif-A3G inh
CCCOc1cccc(C(=O)Nc2cccc(NC(=O)c3ccc(Cl)cc3Cl)c2)c1,-16.5%,/,/,-5.3%,/,1.0%
O=C(/C=C/c1ccccc1)OC/C=C/c1ccccc1,-7.2%[176 µM],/,/,/,/,/
CCOc1ccc(NC(=O)Cn2c(=O)n(-c3ccccc3)c(=O)c3c2cc(C)n3C)cc1,-4.4%,/,/,/,/,/
Cc1cnc(CNc2ncnc3ccc(-c4ccc(C(=O)N(C)C)cc4)cc23)cn1,-24.0%,/,/,/,/,/
Nc1nnnn1/N=C/c1ccco1,-13.2%,-130.3%*,-0.5%,-4.9%,1.4%,0.8%
CC(=O)Nc1ccc(NC(=O)C/C(C)=N/NC(N)=S)cc1,-70.9%,i,-0.7%,7.94µM*,2.7%,-1.9%
Cc1ccc(S(=O)(=O)N2CCN(C(=O)c3cc(C4CC4)nc4c3cnn4C(C)C)CC2)cc1,?,i,2.4%,-0.3%,4.8%,0.6%
CCOC(=O)c1ccc(NC(=O)c2cc(N3CCCCS3(=O)=O)ccc2Cl)cc1,2.7%,/,/,/,/,/
CC(=O)Nc1ccc(S(=O)(=O)N2CCC(NC(=O)CCC3CCCCC3)CC2)cc1,-11.9%,/,/,/,/,/
CC(SC(=S)N1CCOCC1)C(=O)O (stereo not drawn),0.9%,i,-9.1%,0.7%,-0.3%,0.0%
COc1ccccc1CNc1nc2ccc(C)cc2n2nnnc12,-3.3%,/,/,12.6µM*,/,-2.9%
O=c1c2cc(F)ccc2sn1-c1ccc(F)cc1,/,i,-1.3%,-28.8%,-1.8%,-15.0%
Cc1ccc(S(=O)(=O)N/N=C/c2ccccc2O)cc1[N+](=O)[O-],6.2%,i,0.0%,7.2%,-4.4%,0.4%
N#Cc1c(-c2ccco2)c2c([nH]c1=S)CCCC2,31.6µM*,i,-0.4%,/,-0.6%,-0.5%
Cc1nc2ccc(C(=O)NCC3CCN(C(C)C)C3)cc2nc1C (stereo not drawn),15.7%,/,/,/,/,/
Cc1cc(/C=C2\SC(=S)N(Cc3ccco3)C2=O)c(C)n1-c1cccnc1,?,i,?,11.2µM*,-0.5%,5.62µM*
COc1cc(/C=C(\C#N)c2nc3ccc(C)cc3[nH]2)cc([N+](=O)[O-])c1O,44.7µM*,i,-8.6%,15.9%,?,-0.6%
O=[N+]([O-])c1ccc(N2N=C(c3ccccc3)CC2c2ccccc2O)cc1 (stereo not drawn),25.1µM*,/,/,/,/,/
O=CCCc1ccccc1,-1.1%[176 µM],/,/,/,/,/
CSc1ccc(C2CC(=O)Nc3nc(N)sc32)cc1 (stereo not drawn),25.1µM*,/,/,/,/,/
COC(=O)C1=C(C)NC(C)=C(C(=O)OC)C1C1CC=CCC1 (stereo not drawn),6.9%,-129.8%*,-0.8%,0.9%,-0.2%,-3.9%
COC1=C/C(=C/c2c(N)n3nc(-c4ccc(C)cc4)sc3nc2=O)C=CC1=O,?,i,-4.6%,11.2µM*,-0.8%,-18.5%
COC(=O)NN=C1CCC(c2ccccc2)CC1 (stereo not drawn),489.0%,i,2.1%,-2.7%,-4.9%,-1.0%
COc1ccc(C2C(C(=O)N3CCN(c4ccccc4F)CC3)c3ccccc3C(=O)N2C)cc1 (stereo not drawn),0.0%,-128.7%*,-0.7%,-1.8%,-2.5%,-15.7%
CC(C)CCN1CCC(N2CCN(Cc3cccnc3)CC2)C1=O (stereo not drawn),3.0%,/,/,/,/,/
O=C(CCc1ncc(-c2ccccc2Cl)o1)N1CCOCC1,24.4%,/,/,/,/,/
O=C(Cc1ccc(F)cc1)N1CCOCC1,13.4%,i,0.9%,0.5%,3.1%,0.1%
